This excerpt belongs to a sample that is enriched for the strongest signals.
Key:
Assay in all cases: glycan array binding signal (z-score within array); higher = stronger binding
Settings in all cases: glycan notation: IUPAC condensed, linker removed
[1] = target: Fuc(a1-2)[Gal(a1-3)]Gal(b1-3)GlcNAc
In short: (§1)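 Negative Z-scores can be read as non-binding. The Z-score is calculated within each array and then averaged across arrays of one protein sequence at different concentrations or buffers and across linkers. Arrays, 3228 in all, were curated from the Consortium for Functional Glycomics database and kept only where the protein sequence was available.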

[2] = target: Fuc(a1-2)[Gal(a1-3)]Gal(b1-3)GlcNAc(b1-2)Man(a1-3)[Fuc(a1-2)[Gal(a1-3)]Gal(b1-3)GlcNAc(b1-2)Man(a1-6)]Man(b1-4)GlcNAc(b1-4)GlcNAc
In short: as §1

[3] = target: Fuc(a1-2)[Gal(a1-3)]Gal(b1-3)GlcNAc(b1-3)GalNAc
In short: as §1

[4] = target: Fuc(a1-2)[Gal(a1-3)]Gal(b1-3)GlcNAc(b1-6)GalNAc
In short: as §1

[5] = target: Fuc(a1-2)[Gal(a1-3)]Gal(b1-4)Glc
In short: as §1

[6] = target: Fuc(a1-2)[Gal(a1-3)]Gal(b1-4)GlcNAc
In short: as §1

[7] = target: Fuc(a1-2)[Gal(a1-3)]Gal(b1-4)GlcNAc(b1-2)Man
In short: as §1

[8] = target: Fuc(a1-2)[Gal(a1-3)]Gal(b1-4)GlcNAc(b1-2)Man(a1-3)[Fuc(a1-2)[Gal(a1-3)]Gal(b1-4)GlcNAc(b1-2)Man(a1-6)]Man(b1-4)GlcNAc(b1-4)GlcNAc
In short: as §1

[9] = target: Fuc(a1-2)[Gal(a1-3)]Gal(b1-4)GlcNAc(b1-2)Man(a1-3)[Fuc(a1-2)[Gal(a1-3)]Gal(b1-4)GlcNAc(b1-2)Man(a1-6)]Man(b1-4)GlcNAc(b1-4)[Fuc(a1-6)]GlcNAc
In short: as §1

[10] = target: Fuc(a1-2)[Gal(a1-3)]Gal(b1-4)GlcNAc(b1-3)GalNAc
In short: as §1

[11] = target: Fuc(a1-2)[Gal(a1-3)]Gal(b1-4)GlcNAc(b1-3)[Fuc(a1-2)[Gal(a1-3)]Gal(b1-4)GlcNAc(b1-6)]GalNAc
In short: as §1

[12] = target: Fuc(a1-2)[Gal(a1-3)]Gal(b1-4)[Fuc(a1-3)]GlcNAc(b1-3)GalNAc
In short: as §1

[13] = target: Fuc(a1-2)[GalNAc(a1-3)]Gal(b1-4)GlcNAc(b1-6)GalNAc
In short: as §1

[14] = target: Fuc(a1-3)[Gal(b1-4)]GlcNAc(b1-6)[Gal(b1-3)GlcNAc(b1-3)]Gal(b1-4)Glc
In short: as §1

[15] = target: Gal(b1-3)GlcNAc(b1-2)Man(a1-3)[Gal(b1-3)GlcNAc(b1-2)Man(a1-6)]Man(b1-4)GlcNAc(b1-4)[Fuc(a1-6)]GlcNAc
In short: as §1

[16] = target: Gal(b1-3)GlcNAc(b1-3)Gal(b1-4)GlcNAc(b1-3)Gal(b1-4)GlcNAc(b1-2)[Gal(b1-3)GlcNAc(b1-3)Gal(b1-4)GlcNAc(b1-3)Gal(b1-4)GlcNAc(b1-6)]Man(a1-6)[Gal(b1-3)GlcNAc(b1-3)Gal(b1-4)GlcNAc(b1-3)Gal(b1-4)GlcNAc(b1-2)Man(a1-3)]Man(b1-4)GlcNAc(b1-4)[Fuc(a1-6)]GlcNAc
In short: as §1

[17] = target: Gal(b1-3)[Fuc(a1-4)]GlcNAc
In short: as §1

Gal(b1-4)Glc = target: Gal(b1-4)Glc
In short: as §1

Gal(b1-4)Glc6S = target: Gal(b1-4)Glc6S
In short: as §1

[18] = target: Gal(b1-4)GlcNAc(a1-6)Gal(b1-4)GlcNAc
In short: as §1

[19] = target: Gal(b1-4)GlcNAc(b1-2)Man(a1-6)[GlcNAc(b1-2)Man(a1-3)]Man(b1-4)GlcNAc(b1-4)GlcNAc
In short: as §1

[20] = target: Gal(b1-4)GlcNAc(b1-3)Gal(b1-4)GlcNAc(b1-2)[Gal(b1-4)GlcNAc(b1-3)Gal(b1-4)GlcNAc(b1-6)]Man(a1-6)[Gal(b1-4)GlcNAc(b1-3)Gal(b1-4)GlcNAc(b1-2)Man(a1-3)]Man(b1-4)GlcNAc(b1-4)GlcNAc
In short: as §1

Gal3S6S(b1-4)GlcNAc = target: Gal3S6S(b1-4)GlcNAc
In short: as §1

Gal3S6S(b1-4)GlcNAc6S = target: Gal3S6S(b1-4)GlcNAc6S
In short: as §1

Gal6S(b1-4)GlcNAc = target: Gal6S(b1-4)GlcNAc
In short: as §1

[21] = target: GalNAc(b1-3)Gal(a1-4)Gal(b1-4)GlcNAc(b1-3)Gal(b1-4)Glc
In short: as §1

GalNAc(b1-3)GlcNAc = target: GalNAc(b1-3)GlcNAc
In short: as §1

[22] = target: GalNAc(b1-4)GlcNAc(b1-2)Man
In short: as §1

GalNAc3S(b1-4)GlcNAc = target: GalNAc3S(b1-4)GlcNAc
In short: as §1

[23] = target: GlcNAc(a1-4)Gal(b1-4)GalNAc
In short: as §1

[24] = target: GlcNAc(b1-3)Gal(b1-4)GlcNAc(b1-2)Man(a1-3)[GlcNAc(b1-3)Gal(b1-4)GlcNAc(b1-2)Man(a1-6)]Man(b1-4)GlcNAc(b1-4)GlcNAc
In short: as §1

[25] = target: GlcNAc(b1-3)Gal(b1-4)GlcNAc(b1-3)Gal(b1-4)GlcNAc(b1-3)Gal(b1-4)GlcNAc(b1-2)[GlcNAc(b1-3)Gal(b1-4)GlcNAc(b1-3)Gal(b1-4)GlcNAc(b1-3)Gal(b1-4)GlcNAc(b1-6)]Man(a1-6)[GlcNAc(b1-3)Gal(b1-4)GlcNAc(b1-3)Gal(b1-4)GlcNAc(b1-3)Gal(b1-4)GlcNAc(b1-2)Man(a1-3)]Man(b1-4)GlcNAc(b1-4)[Fuc(a1-6)]GlcNAc
In short: as §1

[26] = target: GlcNAc(b1-4)Gal(b1-4)GlcNAc
In short: as §1

[27] = target: Man(a1-2)Man(a1-6)[Man(a1-3)]Man(a1-6)[Man(a1-2)Man(a1-2)Man(a1-3)]Man
In short: as §1

[28] = target: Man(a1-3)[Man(a1-6)]Man(a1-6)[Man(a1-2)Man(a1-3)]Man(b1-4)GlcNAc(b1-4)GlcNAc
In short: as §1

[29] = target: Neu5Ac(a2-3)Gal(b1-3)GlcNAc(b1-3)Gal(b1-3)GlcNAc
In short: as §1

[30] = target: Neu5Ac(a2-3)Gal(b1-3)GlcNAc(b1-3)GalNAc
In short: as §1

[31] = target: Neu5Ac(a2-3)Gal(b1-4)GlcNAc(b1-2)Man(a1-3)[Neu5Ac(a2-3)Gal(b1-4)GlcNAc(b1-2)Man(a1-6)]Man(b1-4)GlcNAc(b1-4)GlcNAc
In short: as §1

[32] = target: Neu5Ac(a2-3)Gal6S(b1-4)GlcNAc
In short: as §1

[33] = target: Neu5Ac(a2-6)Gal(b1-4)GlcNAc(b1-2)Man(a1-3)[Neu5Ac(a2-6)Gal(b1-4)GlcNAc(b1-2)Man(a1-6)]Man(b1-4)GlcNAc(b1-4)GlcNAc
In short: as §1

[34] = target: Neu5Ac(a2-6)Gal(b1-4)GlcNAc(b1-2)Man(a1-6)[Gal(b1-4)GlcNAc(b1-2)Man(a1-3)]Man(b1-4)GlcNAc(b1-4)GlcNAc
In short: as §1

[35] = target: Neu5Ac(a2-6)Gal(b1-4)GlcNAc(b1-2)[Neu5Ac(a2-6)Gal(b1-4)GlcNAc(b1-4)]Man(a1-3)[GlcNAc(b1-4)][Neu5Ac(a2-6)Gal(b1-4)GlcNAc(b1-2)[Neu5Ac(a2-6)Gal(b1-4)GlcNAc(b1-6)]Man(a1-6)]Man(b1-4)GlcNAc(b1-4)GlcNAc
In short: as §1

[36] = target: Neu5Ac(a2-6)Gal(b1-4)GlcNAc(b1-3)GalNAc
In short: as §1

Neu5Ac(a2-8)Neu5Ac = target: Neu5Ac(a2-8)Neu5Ac
In short: as §1

[37] = target: Neu5Ac(a2-8)Neu5Ac(a2-3)[GalNAc(b1-4)]Gal(b1-4)Glc
In short: as §1

Neu5Gc(a2-6)GalNAc = target: Neu5Gc(a2-6)GalNAc
In short: as §1

B1: DrGRIFIN (Danio rerio), Q6DGJ1 (protein)
chain: MTLRFEASCPDGLCPGWSVILKGETPPEASKFEINFLCDRDDRVAFHFNPRFTESDIICNSYMANRWGQEERCNHFPLGVEEPFQIEIYSDNDHFHVYIDKAKVMQYKHRVEDLKTITKLQVVNDVKISSLEITKKLFY
glycan array binding signal (z-score) [1]: 5.95
glycan array binding signal (z-score) [2]: 10.6
glycan array binding signal (z-score) [3]: 5.36
glycan array binding signal (z-score) [4]: 6.96
glycan array binding signal (z-score) [5]: 6.1
glycan array binding signal (z-score) [6]: 6.44
glycan array binding signal (z-score) [7]: 9.46
glycan array binding signal (z-score) [8]: 4.9
glycan array binding signal (z-score) [9]: 5.59
glycan array binding signal (z-score) [10]: 4.81
glycan array binding signal (z-score) [11]: 6.36
glycan array binding signal (z-score) [12]: -0.062
glycan array binding signal (z-score) [13]: -0.23
glycan array binding signal (z-score) [14]: -0.109
glycan array binding signal (z-score) [15]: -0.135
glycan array binding signal (z-score) [16]: -0.107
glycan array binding signal (z-score) [17]: -0.187
glycan array binding signal (z-score) (Gal(b1-4)Glc): -0.191
glycan array binding signal (z-score) (Gal(b1-4)Glc6S): -0.201
glycan array binding signal (z-score) [18]: -0.172
glycan array binding signal (z-score) [19]: -0.071
glycan array binding signal (z-score) [20]: -0.039
glycan array binding signal (z-score) (Gal3S6S(b1-4)GlcNAc): -0.193
glycan array binding signal (z-score) (Gal3S6S(b1-4)GlcNAc6S): -0.097
glycan array binding signal (z-score) (Gal6S(b1-4)GlcNAc): -0.181
glycan array binding signal (z-score) [21]: -0.12
glycan array binding signal (z-score) (GalNAc(b1-3)GlcNAc): -0.192
glycan array binding signal (z-score) [22]: -0.129
glycan array binding signal (z-score) (GalNAc3S(b1-4)GlcNAc): -0.052
glycan array binding signal (z-score) [23]: -0.154
glycan array binding signal (z-score) [24]: -0.132
glycan array binding signal (z-score) [25]: -0.163
glycan array binding signal (z-score) [26]: -0.166
glycan array binding signal (z-score) [27]: -0.123
glycan array binding signal (z-score) [28]: -0.189
glycan array binding signal (z-score) [29]: -0.131
glycan array binding signal (z-score) [30]: -0.117
glycan array binding signal (z-score) [31]: -0.141
glycan array binding signal (z-score) [32]: -0.179
glycan array binding signal (z-score) [33]: -0.171
glycan array binding signal (z-score) [34]: -0.195
glycan array binding signal (z-score) [35]: -0.026
glycan array binding signal (z-score) [36]: -0.217
glycan array binding signal (z-score) (Neu5Ac(a2-8)Neu5Ac): -0.131
glycan array binding signal (z-score) [37]: -0.146
glycan array binding signal (z-score) (Neu5Gc(a2-6)GalNAc): -0.148

Source: the supplement of paper PMC8728848
